# Data from PubChem BioAssay (Tox21).
# Where “and” joins values, the source holds several entries; their conditions need not be identical. Identical values can stand only once. Inconclusive results are not listed. Entries that show only a call come without a potency. More than one record can exist for a structure, and the calls need not agree. Calls of active or inactive are those of the source. Unless noted, calls come from the whole dose curve; as a rule, active = well fitted curve in the direction sought with a large enough effect in the repeat runs; inconclusive = weak or mixed curves; inactive = no such curve, though single readings can be large; an effect the other way counts as inactive or inconclusive.
# Key:
# [1] = qHTS assay to identify small molecule antagonists of the estrogen receptor alpha (ER-alpha) signaling pathway using the BG1 cell line in the presence of 0.1 nM 17-beta-estradiol - cell viability counter screen (AID 1259241); note: nearly all actives have a fitted effect of over 40% in size; note: potency is the fitted concentration of half-maximal effect
# Method in brief: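 Live-cell protease activity (CellTiter-Fluor fluorescence, 30 min) was read in the same wells after VM7Luc4E2 cells had been exposed to compounds with 0.1 nM 17beta-estradiol for 22 hr at 37C.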
# [2] = qHTS assay to identify small molecule antagonists of the androgen receptor (AR) signaling pathway using the MDA cell line in the presence of 0.5 nM R1881 - cell viability counter screen (AID 1259242); note: nearly all actives have a fitted effect of over 45% in size; note: potency is the fitted concentration of half-maximal effect
# Method in brief: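 Viability of MDA-kb2 cells was multiplexed with the luciferase AR readout; after 16 hr with compounds and R1881 at 0.5 nM final, CellTiter-Fluor fluorescence was recorded.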
# [3] = biological target: Estrogen receptor (Homo sapiens) (UniProt P03372); experiment: qHTS assay to identify small molecule antagonists of the estrogen receptor alpha (ER-alpha) signaling pathway using the BG1 cell line in the presence of 0.1 nM 17-beta-estradiol (AID 1259244); note: nearly all actives have a fitted effect of over 50% in size
# Method in brief: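 Estradiol at 0.1 nM (final) stimulates the endogenous ER-alpha of VM7Luc4E2 cells carrying an ERE-driven luciferase; compounds are co-incubated 22 h at 37C and luciferase output quantified by luminescence.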
# [4] = qHTS assay to identify small molecule HDAC inhibitors (AID 1259364);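 note: wild-type HCT-116 cells with endogenous class I/II HDAC activity; top concentration of the series differs between compounds; nearly all actives have a fitted effect of over 45% in size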
# Method in brief: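 Read-out: luminescence of HDAC-Glo I/II reagent, 30 min RT, reflecting class I/II deacetylase activity in whole HCT-116 cells pre-exposed 2 h to DMSO-dissolved compounds.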
# [5] = qHTS assay to identify small molecule agonists of the sonic hedgehog signaling (Shh) pathway - cell viability counter screen (AID 1259366); note: nearly all actives have a fitted effect of over 50% in size; note: potency is the fitted concentration of half-maximal effect
# Method in brief: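 CellTiter-Fluor fluorescence read-out, 1 hr at 37C, added after 23hr compound exposure. Cells: 3T3 Gli1-Luc, an NIH/3T3 clone with stably integrated Gli1-Luc reporter, plated 4hr before compound.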
# [6] = qHTS assay to identify small molecule antagonists of the sonic hedgehog signaling (Shh) pathway - cell viability counter screen (AID 1259367); note: nearly all actives have a fitted effect of over 55% in size; note: potency is the fitted concentration of half-maximal effect
# Method in brief: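 After a 4 hr settling period, 3T3 Gli1-Luc cells were treated with DMSO-dissolved chemicals and conditioned medium, kept 24 hr at 37C in 5% CO2, and assayed for viability by CellTiter-Fluor fluorescence following 1 hr reagent incubation.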
# [7] = qHTS assay to identify small molecule agonists of the sonic hedgehog signaling (Shh) pathway (AID 1259368; calls by dose curve;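 note: NIH/3T3-derived 3T3Gli1-Luc cells carrying a stable Gli1-driven firefly luciferase reporter; series mostly up to about 92 µM; nearly all actives have a fitted effect of over 15% in size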)
# Method in brief: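 A Gli1 transcriptional response element controlled firefly luciferase in 3T3Gli1-Luc cells. Compounds and a positive control were added 4 hr after plating, and cells were incubated a further 24 hr at 37 C before luminescence detection.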
# [8] = biological target: Estrogen receptor beta (Homo sapiens) (UniProt Q92731); experiment: qHTS assay to identify small molecule agonists of the estrogen receptor beta (ER-beta) signaling pathway (AID 1259377; active = well fitted activation curve with a large enough effect in the signal ratio in the repeat runs, not every such curve was filed as active; the % refers to the signal ratio)
# Method in brief: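 Beta-lactamase reporter readout: fluorescence of LiveBLAzer B/G FRET substrate after 2 h at room temperature, following 16 h compound treatment of ER-beta-UAS-bla HEK293T cells at 37C in 2% charcoal-stripped FBS medium.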
# [9] = biological target: Estrogen receptor beta (Homo sapiens) (UniProt Q92731); experiment: qHTS assay to identify small molecule antagonists of the estrogen receptor beta (ER-beta) signaling pathway (AID 1259378; active = well fitted inhibition curve with a large enough effect in the signal ratio in the repeat runs, not every such curve was filed as active; the % refers to the signal ratio; note: potency is the fitted concentration of half-maximal effect)
# Method in brief: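 ER-beta-UAS-bla HEK293T (GripTite) cells in 2% charcoal-stripped FBS medium were preincubated 6 hr at 37C, dosed with compound, then stimulated with 1 nM E2 (final) for 16 hr; beta-lactamase reporter read by B/G FRET fluorescence after 2 hr substrate loading.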
# [10] = qHTS assay to identify small molecule agonists of the androgen receptor (AR) signaling pathway in the presence of an antagonist - cell viability counter screen (AID 1259379); note: nearly all actives have a fitted effect of over 25% in size; note: potency is the fitted concentration of half-maximal effect;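 for activity change, negative = cytotoxicity: MDA-kb2 human breast cancer cells carrying an MMTV luciferase reporter; series mostly up to about 92 µM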
# Method in brief: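 Seed MDA-kb2 at 3,000 cells/well; incubate 5 hr, 37C, 0% CO2. Add nilutamide to 3.0uM final, then pin compounds at 15 concentrations. Incubate 16 hr. Add CellTiter-Fluor at 15 hr, read fluorescence after 1 hr.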
# [11] = qHTS assay to identify small molecule agonists of the estrogen receptor beta (ER-beta) signaling pathway - cell viability counter screen (AID 1259380); note: nearly all actives have a fitted effect of over 30% in size; note: potency is the fitted concentration of half-maximal effect
# Method in brief: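 CellTiter-Glo read, 30 min RT, same wells as bla assay; cells ER-beta-UAS-bla HEK293T; 16 hr compound, 37C; medium 2% charcoal-stripped FBS.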
# [12] = qHTS assay to identify small molecule antagonists of the estrogen receptor beta (ER-beta) signaling pathway - cell viability counter screen (AID 1259382); note: nearly all actives have a fitted effect of over 55% in size; note: potency is the fitted concentration of half-maximal effect; for activity change, negative = cytotoxicity: series mostly up to about 92 µM
# Method in brief: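 In this multiplexed counter screen, cells were seeded at 2,000 per well in medium with 2% charcoal-stripped FBS and incubated 6 hr before compound and 1nM final E2 were added. Sixteen hours later, ATP-based luminescence reported viability.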
# [13] = biological target: Estrogen receptor (Homo sapiens) (UniProt P03372); experiment: qHTS assay to identify small molecule agonists of the estrogen receptor alpha (ER-alpha) signaling pathway in the presence of an antagonist (AID 1259383; calls by dose curve; note: top concentration of the series differs between compounds; nearly all actives have a fitted effect of over 15% in size)
# Method in brief: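 Stably transfected VM7Luc4E2 reporter cells, kept 5 days in charcoal-stripped serum, received ICI-182,780 at 10.0nM final before compound addition. Following 22hr incubation at 37C and 5% CO2, luciferase signal was read by luminescence.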
# [14] = qHTS assay to identify small molecule agonists or antagonists of the thyroid stimulating hormone receptor (TSHR) signaling pathway - wild type cell line counter screen (AID 1259384; calls by dose curve)
# Method in brief: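 Wild-type HEK293 cells were plated 18 h at 37 C/5% CO2, pin-dosed with compound plus Ro20-1724 medium, held 30 min at room temperature, then given cAMP-d2 and anti-cAMP-cryptate; fluorescence was read after 1 h. Fifteen concentrations, triplicate.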
# [15] = biological target: Thyrotropin receptor (Homo sapiens) (UniProt P16473); experiment: qHTS assay to identify small molecule antagonists of the thyroid stimulating hormone receptor (TSHR) signaling pathway (AID 1259385; calls by dose curve; note: nearly all actives have a fitted effect of over 20% in size)
# Method in brief: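 TSHR-HEK293 cells were plated and held 18 h at 37C/5% CO2, then given compound plus Ro20-1724 and stimulated with TSH at 1.5 ng/mL final. After 30 min at room temperature, cAMP was detected with cAMP-d2/anti-cAMP-cryptate (1 h) by fluorescence.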
# [16] = qHTS assay to identify small molecule phospholipidosis (PLD) inducers (AID 1259344; active = well fitted curve in the direction sought with a large enough effect; an effect the other way counts as inactive or inconclusive)
# Method in brief: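 HepG2 cells grown on collagen I take up LipidTOX Red while exposed to compound for 24 h; after fixation they are imaged at 20x and pit metrics are extracted.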
# [17] = qHTS assay to identify small molecule HDAC inhibitors - cell viability counter screen (AID 1259365); note: series mostly up to about 92 µM; nearly all actives have a fitted effect of over 50% in size
# Method in brief: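 HCT-116 (wild type), 1,500 cells/well, overnight 37C/5% CO2; compound in DMSO 2hr; CellTiter-Glo 30min RT; luminescence read.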
# [18] = qHTS assay to identify small molecule antagonists of the sonic hedgehog signaling (Shh) pathway (AID 1259369; calls by dose curve; note: nearly all actives have a fitted effect of over 45% in size; note: potency is the fitted concentration of half-maximal effect)
# Method in brief: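 For antagonist detection, the reporter line received test compounds together with conditioned medium, incubated 24hr at 37 C, 5% CO2, then luminescence was recorded following 30min room-temperature luciferase reagent incubation.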
# [19] = biological target: Androgen receptor (Homo sapiens) (UniProt P10275); experiment: qHTS assay to identify small molecule agonists of the androgen receptor (AR) signaling pathway in the presence of an antagonist (AID 1259381; calls by dose curve; note: nearly all actives have a fitted effect of over 15% in size)
# Method in brief: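 Test compounds at 15 concentrations were incubated for 16hr with MDA-kb2 reporter cells in presence of 3.0uM nilutamide (final). Signal: ONE-Glo luciferase luminescence.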
# Chain of Estrogen receptor beta (Homo sapiens) (Q92731 whole entry, looked up): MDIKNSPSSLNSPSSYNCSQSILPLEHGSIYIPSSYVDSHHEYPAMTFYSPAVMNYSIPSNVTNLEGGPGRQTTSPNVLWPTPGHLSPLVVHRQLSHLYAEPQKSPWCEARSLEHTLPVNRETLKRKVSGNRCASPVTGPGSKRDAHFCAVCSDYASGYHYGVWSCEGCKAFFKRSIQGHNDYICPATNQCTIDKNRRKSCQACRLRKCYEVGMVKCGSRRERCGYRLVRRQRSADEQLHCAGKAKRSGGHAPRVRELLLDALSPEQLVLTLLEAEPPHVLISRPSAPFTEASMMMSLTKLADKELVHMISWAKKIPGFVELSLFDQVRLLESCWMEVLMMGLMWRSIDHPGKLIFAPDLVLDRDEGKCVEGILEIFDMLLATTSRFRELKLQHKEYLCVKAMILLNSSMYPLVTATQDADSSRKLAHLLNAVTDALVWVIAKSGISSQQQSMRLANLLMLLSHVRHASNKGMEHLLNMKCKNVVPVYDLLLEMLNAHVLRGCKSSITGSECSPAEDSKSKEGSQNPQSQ
# Chain of Estrogen receptor (Homo sapiens) (P03372 whole entry, looked up): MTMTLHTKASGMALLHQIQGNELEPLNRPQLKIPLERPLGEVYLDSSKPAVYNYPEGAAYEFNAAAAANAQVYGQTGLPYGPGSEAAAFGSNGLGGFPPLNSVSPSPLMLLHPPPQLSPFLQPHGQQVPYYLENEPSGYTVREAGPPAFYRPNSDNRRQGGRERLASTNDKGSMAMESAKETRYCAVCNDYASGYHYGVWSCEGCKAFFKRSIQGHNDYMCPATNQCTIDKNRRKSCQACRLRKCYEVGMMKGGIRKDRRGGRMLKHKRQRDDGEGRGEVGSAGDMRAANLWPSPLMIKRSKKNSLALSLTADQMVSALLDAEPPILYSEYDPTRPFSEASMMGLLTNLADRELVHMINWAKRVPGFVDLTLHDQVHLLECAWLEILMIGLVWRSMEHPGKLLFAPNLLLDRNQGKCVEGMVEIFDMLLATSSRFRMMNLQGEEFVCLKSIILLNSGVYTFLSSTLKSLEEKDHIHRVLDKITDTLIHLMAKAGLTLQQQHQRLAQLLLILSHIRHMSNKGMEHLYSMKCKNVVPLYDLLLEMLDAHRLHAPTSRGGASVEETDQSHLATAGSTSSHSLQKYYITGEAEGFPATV
# Chain of Thyrotropin receptor (Homo sapiens) (P16473 whole entry, looked up): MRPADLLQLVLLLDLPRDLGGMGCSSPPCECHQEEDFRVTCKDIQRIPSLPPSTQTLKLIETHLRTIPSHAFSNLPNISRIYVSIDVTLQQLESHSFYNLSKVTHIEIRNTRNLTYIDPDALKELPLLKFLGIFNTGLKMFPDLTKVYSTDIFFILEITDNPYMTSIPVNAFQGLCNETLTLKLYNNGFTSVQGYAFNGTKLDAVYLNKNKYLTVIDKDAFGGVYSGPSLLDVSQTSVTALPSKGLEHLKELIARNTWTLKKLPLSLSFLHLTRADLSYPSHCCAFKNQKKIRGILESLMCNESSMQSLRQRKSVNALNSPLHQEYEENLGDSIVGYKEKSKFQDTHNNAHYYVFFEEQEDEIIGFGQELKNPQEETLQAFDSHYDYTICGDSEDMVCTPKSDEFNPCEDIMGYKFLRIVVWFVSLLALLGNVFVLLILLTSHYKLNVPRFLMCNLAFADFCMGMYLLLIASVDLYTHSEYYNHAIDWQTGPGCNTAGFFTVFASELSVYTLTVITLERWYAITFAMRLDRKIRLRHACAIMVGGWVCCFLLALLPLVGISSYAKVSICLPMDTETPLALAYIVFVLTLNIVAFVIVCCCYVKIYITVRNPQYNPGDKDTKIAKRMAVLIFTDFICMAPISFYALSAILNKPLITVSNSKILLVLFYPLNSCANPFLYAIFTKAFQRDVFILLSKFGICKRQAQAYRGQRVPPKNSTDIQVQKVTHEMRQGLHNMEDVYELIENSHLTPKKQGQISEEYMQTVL
# Chain of Androgen receptor (Homo sapiens) (P10275 whole entry, looked up): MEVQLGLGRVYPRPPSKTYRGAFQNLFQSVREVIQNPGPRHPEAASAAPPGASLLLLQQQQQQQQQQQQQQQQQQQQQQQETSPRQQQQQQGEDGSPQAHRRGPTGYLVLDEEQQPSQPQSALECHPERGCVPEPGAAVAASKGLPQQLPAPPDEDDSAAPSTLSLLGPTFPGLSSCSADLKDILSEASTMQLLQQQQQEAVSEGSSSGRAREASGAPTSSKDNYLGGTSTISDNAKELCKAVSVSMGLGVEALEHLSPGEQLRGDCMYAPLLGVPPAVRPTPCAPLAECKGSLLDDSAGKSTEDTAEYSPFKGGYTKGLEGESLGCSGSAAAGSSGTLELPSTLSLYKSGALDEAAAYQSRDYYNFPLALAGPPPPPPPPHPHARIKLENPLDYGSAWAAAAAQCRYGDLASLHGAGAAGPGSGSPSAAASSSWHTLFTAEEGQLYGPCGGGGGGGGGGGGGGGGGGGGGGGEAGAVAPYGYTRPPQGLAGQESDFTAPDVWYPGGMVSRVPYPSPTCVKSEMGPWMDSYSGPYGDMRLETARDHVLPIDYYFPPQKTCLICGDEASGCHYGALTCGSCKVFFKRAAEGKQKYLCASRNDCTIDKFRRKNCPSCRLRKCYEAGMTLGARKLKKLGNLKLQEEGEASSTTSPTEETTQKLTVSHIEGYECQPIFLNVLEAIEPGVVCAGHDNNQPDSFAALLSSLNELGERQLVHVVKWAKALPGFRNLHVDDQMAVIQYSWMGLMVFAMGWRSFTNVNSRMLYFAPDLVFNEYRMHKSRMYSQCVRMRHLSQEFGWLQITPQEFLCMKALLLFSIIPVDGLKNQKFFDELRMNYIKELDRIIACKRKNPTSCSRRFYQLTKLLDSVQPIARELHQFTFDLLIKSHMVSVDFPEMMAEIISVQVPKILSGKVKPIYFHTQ
smiles,measurement,setting,value
Clc1ccc(C(Cn2ccnc2)OCc2ccc(Sc3ccccc3)cc2)c(Cl)c1 (stereo unspecified),Potency,[1],inactive
same,Potency,[2],inactive
same,Potency,[3],inactive
same,Potency,[4],inactive
same,Potency,[5],inactive
same,Potency,[6],inactive
same,Potency,[7],inactive
same,Potency,[8],inactive
same,Potency,[9],inactive
same,Potency,[10],inactive
same,Potency,[11],inactive
same,Potency,[12],inactive
same,Potency,[13],inactive
same,outcome,[14],inactive
same,Potency,[15],inactive
CC(NN)c1ccccc1 (stereo unspecified),"activity change, negative = cytotoxicity",[1],6.27% [at 19 µM] (inactive)
same,"viability change, negative = cytotoxic",[2],-1.49% [at 19 µM] (inactive)
same,Potency,[16],inactive
same,"activity change, negative = inhibition",[4],0.741% [at 19 µM] (inactive)
same,"activity change, negative = cytotoxicity",[17],0.995% [at 19 µM] (inactive)
same,"viability change, negative = cytotoxic",[5],2.68% [at 19 µM] (inactive)
same,Potency,[6],inactive
same,activity change,[7],"1.23% [at 18.9 µM, stronger effect = higher value] (inactive)"
same,"activity change, negative = inhibition",[18],19.3% [at 19 µM] (inactive)
same,"activity change, negative = cytotoxicity",[10],-0.324% [at 19 µM] (inactive)
same,"activity change, negative = cytotoxicity",[11],-2.17% [at 19 µM] (inactive)
same,"activity change, negative = cytotoxicity",[12],1.73% [at 19 µM] (inactive)
same,cAMP activity change,[14],0.522% [at 18.9 µM] (inactive)
same,"activity change, negative = inhibition",[15],-2.3% [at 19 µM] (inactive)
CC(C)(C)CC(C)(C)c1ccc(OCCOCC[N+](C)(C)Cc2ccccc2)cc1,Potency,[1],inactive
same,Potency,[2],43.2 µM (active) and 21.1 µM (active)
same,Potency,[16],inactive
same,Potency,[4],inactive
same,Potency,[17],inactive
same,Potency,[5],48.5 µM (active)
same,Potency,[6],61.1 µM (active) and inactive
same,Potency,[7],inactive
same,Potency,[18],4.22 µM (active)
same,Potency,[8],inactive
same,Potency,[9],26.6 µM (active)
same,Potency,[10],27.3 µM (active) and 21.1 µM (active)
same,Potency,[11],27.3 µM (active) and 16.8 µM (active)
same,Potency,[12],27.3 µM (active) and 15 µM (active)
same,Potency,[13],inactive
same,outcome,[14],inactive
same,Potency,[15],inactive
CCCCC(CC)COC(=O)c1ccccc1C(=O)O (stereo unspecified),Potency,[1],inactive
same,Potency,[2],inactive
same,Potency,[16],inactive
same,Potency,[4],inactive
same,Potency,[5],inactive
same,Potency,[6],inactive
same,Potency,[7],inactive
same,Potency,[10],inactive
same,outcome,[14],inactive
CCCCCOc1ccccc1/C(=C\SC)n1ccnc1,Potency,[1],inactive
same,Potency,[2],inactive
same,Potency,[4],inactive
same,Potency,[17],inactive
same,Potency,[5],inactive
same,Potency,[6],inactive
same,Potency,[7],inactive
same,Potency,[18],inactive
same,Potency,[8],inactive
same,Potency,[9],10.6 µM (active)
same,Potency,[10],inactive
same,Potency,[11],23.7 µM (active)
same,Potency,[19],inactive
same,Potency,[12],29.8 µM (active)
same,Potency,[13],inactive
same,outcome,[14],inactive
same,Potency,[15],inactive
CC(C)c1ccc2c(c1)CC[C@H]1[C@](C)(CN)CCC[C@]21C,Potency,[1],inactive
same,Potency,[2],48.6 µM (active)
same,Potency,[4],inactive
same,Potency,[17],inactive
same,Potency,[5],48.6 µM (active)
same,Potency,[7],inactive
same,Potency,[18],15.4 µM (active)
same,Potency,[9],61.1 µM (active)
same,Potency,[10],43.3 µM (active)
same,Potency,[12],61.1 µM (active)
same,outcome,[14],inactive
O=C(Nc1cccc(Cl)c1)OCC#CCCl,Potency,[1],61.1 µM (active)
same,Potency,[2],61.1 µM (active)
same,Potency,[4],inactive
same,Potency,[17],inactive
same,Potency,[5],27.3 µM (active)
same,Potency,[6],24.3 µM (active)
same,Potency,[7],inactive
same,Potency,[18],5.45 µM (active)
same,Potency,[10],54.5 µM (active)
same,Potency,[11],54.5 µM (active)
same,Potency,[13],inactive
same,outcome,[14],inactive
same,Potency,[15],inactive
